Assay outcomes: PubChem BioAssay, several laboratories
Shn3 3UTR inh – inhibitors of Schnurri-3 3'UTR reporter in osteoblasts; 360,000 compounds, 0.52% hits; inhibition, % at 12.5 µM; Clone20 osteoblast Shn3 3'UTR firefly luciferase, 24 h;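 active means mean inhibition of at least 75% with every replicate also reaching 75%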;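 further: 0% = median of neutral control wells and 100% = pilot-screen positive control compound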
Peg3 prom inh – reduces Peg3 promoter-driven luciferase expression in HeLa; HeLa PEG-Prom luciferase reporter, luminescence, overnight; inhibition, % at 20 µM; 360,000 compounds, 1.7% hits; AID 588405;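 active means inhibition of at least 50% at 20 µM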
KKLEB tox – reduces viability of KKLEB cystic fibrosis airway cells | 360,000 compounds, 0.36% hits | activity change (cytotoxicity), % at 5 µM | KKLEB CF airway cells viability, ATPlite luminescence, overnight; active compounds read low; cells stimulated with P. aeruginosa culture filtrate;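 active means corrected activity change at or below -50% at 5 µM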
CF NFkB inh – blocks PAF-induced NF-kB reporter in cystic fibrosis cells; KKLEB NF-kB-GFP reporter, GFP fluorescence overnight; inhibition, % at 5 µM; 360,000 compounds, 0.86% hits;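 active means at least 50% inhibition at 5 µM, scaled per plate between neutral and stimulator controls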;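 further: PAF is a Pseudomonas aeruginosa culture filtrate used as stimulus; plate controls were PAF-stimulated DMSO wells for no effect and unstimulated DMSO wells for full effect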
HIF-2a inh – HIF-2a inhibition. 786-0 RCC cells HIF-2a reporter, luciferase luminescence, overnight. inhibition, % at 18.8 µM. 360,000 compounds, 0.72% hits. AID 624352;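 active means inhibition of the luminescence signal of 40% or more relative to plate controls, in a single-dose primary screen at 18.75 µM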
Mdm2 MdmX conf – Mdm2/MdmX (human) interaction inhibition, confirmed | inhibition, % at 8 µM | AID 504601 | shares compounds with HIF-2a inh | SaOS-2 split-luciferase Mdm2/MdmX complementation, luminescence | 740 compounds, 99% hits;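 active means mean inhibition of the luminescence signal across two replicates at or above 26 percent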
Target sequence (O15151 whole entry, looked up): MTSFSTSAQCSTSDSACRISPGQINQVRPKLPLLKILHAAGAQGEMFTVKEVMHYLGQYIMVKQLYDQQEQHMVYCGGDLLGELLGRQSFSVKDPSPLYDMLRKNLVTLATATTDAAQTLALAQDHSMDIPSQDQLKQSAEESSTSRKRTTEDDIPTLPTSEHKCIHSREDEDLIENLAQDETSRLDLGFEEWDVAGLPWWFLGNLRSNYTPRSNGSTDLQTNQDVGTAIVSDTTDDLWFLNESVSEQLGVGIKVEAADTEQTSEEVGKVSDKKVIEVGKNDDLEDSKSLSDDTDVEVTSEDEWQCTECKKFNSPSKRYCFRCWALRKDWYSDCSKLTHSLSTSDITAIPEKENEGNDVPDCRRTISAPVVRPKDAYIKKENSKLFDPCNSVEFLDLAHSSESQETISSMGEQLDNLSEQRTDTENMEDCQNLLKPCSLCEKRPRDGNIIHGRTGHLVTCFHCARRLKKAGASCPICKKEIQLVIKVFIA
Target sequence (Q00987 whole entry, looked up): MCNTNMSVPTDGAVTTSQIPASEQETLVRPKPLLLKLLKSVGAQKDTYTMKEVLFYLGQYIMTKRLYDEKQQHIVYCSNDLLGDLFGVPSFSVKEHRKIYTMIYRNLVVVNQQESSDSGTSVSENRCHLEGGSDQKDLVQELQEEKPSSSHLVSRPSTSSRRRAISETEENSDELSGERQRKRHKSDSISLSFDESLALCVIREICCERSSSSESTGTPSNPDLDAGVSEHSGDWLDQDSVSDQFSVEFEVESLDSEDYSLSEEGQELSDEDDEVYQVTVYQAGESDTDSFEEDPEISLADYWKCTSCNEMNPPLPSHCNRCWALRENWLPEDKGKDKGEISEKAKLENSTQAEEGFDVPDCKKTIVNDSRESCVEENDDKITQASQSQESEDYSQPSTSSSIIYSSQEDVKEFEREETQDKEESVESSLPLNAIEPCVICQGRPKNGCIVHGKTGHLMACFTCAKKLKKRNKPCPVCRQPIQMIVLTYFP
HIF-2a conf – confirmation of HIF-2a inhibitors; shares compounds with HIF-2a inh; 786-0 RCC cells, HIF-2a luciferase reporter luminescence, overnight; inhibition, % at 18.8 µM; 1,800 compounds, 56% hits; AID 651580;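 active means mean inhibition across four replicates of at least 40 percent at the single tested concentration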
HIF-1a counter – HIF-1a inhibition counter-screen for HIF-2a hits | shares compounds with HIF-2a inh | MiaPaCa-2 HIF-1a luciferase reporter, desferoxamine, overnight | inhibition, % at 18.8 µM | 1,800 compounds, 72% hits | AID 651589;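 active means mean inhibition of the reporter signal across four replicates at the single tested dose of 50% or more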
Numbers without * were called inactive; nt = no result shown. Compounds with a hit are over-represented: about 2.6% of the library has one in this group of screens.

SMILES	Shn3 3UTR inh	Peg3 prom inh	KKLEB tox	CF NFkB inh	HIF-2a inh	HIF-2a conf	HIF-1a counter	others
N#Cc1c(-c2ccc(Cl)cc2)c(-c2ccc(Cl)cc2)nn(CCOC(=O)CCC(=O)O)c1=O	5.5	4.5	-4.5	5.2	12.8	nt	nt
COc1ccc(C(=O)Cn2c(C(=O)/C=C/c3ccccc3)nc3ccccc32)cc1	101.8*	35.2	-13.5	-3.7	40.2*	3.0	101.6*
C[C@]12C=CC(=O)C=C1CCC1C3CC[C@](O)(C(=O)CO)[C@@]3(C)CC3OC312 (stereo partly specified)	-2.8	0.2	5.8	13.1	23.7	nt	nt
Cc1onc(-c2c(F)cccc2Cl)c1C(=O)OCC(=O)NC1CC1	-6.3	11.8	3.0	-2.3	10.6	nt	nt
COc1ccccc1P(=O)(Cc1ccccc1[N+](=O)[O-])c1ccccc1 (stereo unspecified)	21.2	8.8	-4.1	-9.9	11.4	nt	nt
O=S(=O)(Nc1nc(-c2ccccc2)cs1)c1cc(Cl)ccc1Cl	2.6	12.5	8.4	7.8	13.6	nt	nt
COc1ccc2nc(-c3ccc(N)cc3)[nH]c2c1	23.2	-116.8	6.5	-22.2	69.6*	79.9*	17.0
Cc1cc(C)cc(CC(=O)N2CCC2(C)C(=O)NS(=O)(=O)c2cc(C)ccc2F)c1 (stereo unspecified)	-4.8	4.9	14.4	-27.5	8.7	nt	nt
CCn1cnc2cc(NCc3ccc(OC)cc3)ccc21	-39.5	-170.4	16.3	2.3	-182.4	nt	nt
CCC(C)[C@H](N)C(=O)N[C@H]1CCC2C3CC=C4C[C@@H](O)CC[C@]4(C)C3CC[C@@]21C (stereo partly specified)	18.3	110.2*	-67.4*	31.9	85.6*	-1.1	50.2*
CC(=O)Nc1ccc(Oc2sc(C(=O)c3ccccc3)c(N)c2C#N)cc1	15.0	29.1	-33.5	40.9	54.3*	43.0*	9.0
CN1CCN(Cc2cc(COCc3ccccc3)c3cccnc3c2O)CC1	74.2	40.7	5.3	8.9	11.3	nt	nt
CCC(CO)Oc1cc(NCc2ccc(F)cc2)c2ncn(C(C)C)c2c1 (stereo unspecified)	11.8	14.5	1.3	-8.9	13.0	nt	nt
COc1ccc([C@H]2CC(=O)C=C(c3cc(Br)ccc3OC)C2)cc1	-1.9	19.3	-28.4	37.4	-10.2	nt	nt
O=C(Nc1sc2c(c1C(=O)O)CCC2)c1ccccc1Cl	7.0	20.2	9.6	-6.0	68.0*	96.9*	-24.8
CCc1ccc(/C=N/NC(=O)c2nnn(-c3nonc3N)c2C(C)C)cc1	-5.7	-31.9	0.4	2.9	-57.2	nt	nt
Cc1nc(NC(=O)c2ccco2)sc1-c1csc(Nc2ccc(Cl)cc2)n1	5.6	35.2	-3.2	37.7	6.2	nt	nt
Nc1ncnc2c1ncn2C1C=C(CO)C(O)C1O (stereo unspecified)	43.4	34.2	-18.8	5.9	43.5*	27.1	81.1*
COc1ccc(CNC(=O)[C@@H]2CC=C[C@@H]3CCN(Cc4ccc(Cl)c(Cl)c4)C(=O)[C@@H]32)cc1	19.5	29.9	-2.3	-27.2	4.4	nt	nt
C#CCN(C[C@@H]1[C@@H](OC(=O)Nc2cccs2)[C@@H](OC(=O)Nc2cccs2)Cn2c(=O)ccc(=O)n21)S(=O)(=O)c1ccc(C)cc1	-12.0	96.2*	-60.3*	81.2*	97.2*	96.4*	107.6*
N#C/C(C(=O)NCc1ccccc1)=C1/SC(Cc2ccc(Cl)cc2)C(=O)N1c1ccccc1 (stereo unspecified)	19.4	16.3	-0.3	-9.2	9.7	nt	nt
Cc1ccc(NC(=O)C(=O)NCc2ccc(/C=C(/C#N)C(=O)NCc3cccnc3)o2)cc1	25.6	12.0	-4.0	-16.7	-2.8	nt	nt
c1ccc(-c2c(-c3ccccc3)n(Cc3ccco3)c3ncnc(NCCCn4ccnc4)c23)cc1	37.6	37.3	-6.2	21.6	49.3*	34.0	100.9*
COc1ccc(-c2cnc3c(NC(C)=O)cc(-c4ccc(C(=O)N5CCOCC5)cc4)cn23)cc1OC	5.1	30.3	13.0	-5.0	41.4*	22.5	31.4
CC(=O)Nc1ccc(Nc2cc(N3CCOCC3)c3nonc3c2[N+](=O)[O-])cc1	-8.1	14.2	-10.3	-3.3	41.9*	5.0	76.5*
SMILES	Shn3 3UTR inh	Peg3 prom inh	KKLEB tox	CF NFkB inh	HIF-2a inh	HIF-2a conf	HIF-1a counter	others
O=C(NCCCN1CCOCC1)c1cc(-c2ccc(Br)cc2)on1	21.7	-16.4	-6.1	-9.2	57.5*	19.3	61.7*
CC1CCCC(NCC(=O)Nc2ccc(C(N)=O)cc2)C1C (stereo unspecified)	14.3	6.8	7.1	-8.1	12.4	nt	nt
O=C(CCN1C(=O)/C(=C/c2ccccc2)SC1=S)N[C@@H](CO)Cc1ccccc1	-49.7	80.3*	-12.0	29.5	49.9*	nt	nt	Mdm2 MdmX conf=98.2*
Cc1cccc(N2CCN(C(=O)CCCn3c(=O)[nH]c4ccsc4c3=O)CC2C)c1 (stereo unspecified)	-0.1	30.4	0.7	13.6	2.2	nt	nt
COc1ccc(C2=Nn3c(nnc3-c3ccccc3Cl)SC2)cc1OCC1CC1	54.4	37.2	-24.3	39.9	24.2	nt	nt
CCOC(=O)CCc1ccc(NC(=O)/C=C/c2ccc([N+](=O)[O-])o2)cc1	9.5	13.6	-11.5	36.0	91.3*	54.3*	107.0*
CCc1cccc(CC)c1NC(=O)/C(C#N)=C/c1ccccc1C(F)(F)F	-15.9	107.0*	-56.1*	68.6*	91.8*	96.6*	102.4*
CC(=O)Nc1ccc(NC(=O)c2c([N+](=O)[O-])c(C(C)(C)C)nn2C)cc1	8.6	2.4	7.9	3.7	60.0*	66.7*	35.9
Cc1cc(NC(=O)c2ccc([N+](=O)[O-])o2)ccc1NC(=O)c1ccco1	-5.6	99.8*	-16.0	72.7*	46.8*	20.6	96.0*
Cc1ccc(NC(=O)c2ccc([N+](=O)[O-])o2)cc1S(=O)(=O)N1CCOCC1	60.4	102.0*	-4.7	56.3*	55.1*	38.5	80.1*
CCCCn1nnnc1SCC(=O)Nc1ccc(N(C)C)cc1	3.9	-1.8	3.3	-2.8	-14.4	nt	nt
N=c1c2c(-c3ccccc3)c(-c3ccccc3)n(Cc3ccco3)c2ncn1CCCn1ccnc1	11.1	66.0*	-20.5	21.3	69.4*	16.3	74.4*
CCOc1cc(C2C(C(=O)OCC(C)C)=C(C)N=C3SCCC(=O)N32)ccc1OC(C)=O (stereo unspecified)	7.7	5.7	5.7	-3.3	11.4	nt	nt
COc1ccc(/C=N/n2cnc3c([nH]c4ccc(F)cc43)c2=O)cc1CN1CCCC1	-7.5	91.1*	0.0	6.2	10.3	nt	nt	Mdm2 MdmX conf=100.5*
CC(C)(C)c1ccc(C(=O)Nc2ccc(CC(=O)O)cc2)o1	68.6	41.0	-1.9	11.4	82.7*	95.9*	78.8*
Cc1ccc(N(CCC#N)C(=O)CCl)cc1C	-7.8	46.5	-25.6	24.5	33.4	nt	nt	Mdm2 MdmX conf=102.7*
